The supplement of paper PMC4466236
Over roughly 33,000 sequences, “E-score (dimensionless, -0.5 to 0.5)” has its median near -0.058; the highest 2% begin near 0.35. Only a selection was taken, and the highest values are over-represented in it overall.

test system: MvaT; assay: PBM 8-mer E-score (mean of HK and ME arrays) (E-score (dimensionless, -0.5 to 0.5)); higher = stronger relative binding preference
Protocol: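 Protein binding microarray: GST-tagged full-length MvaT (P. aeruginosa PAO1) bound to two universal double-stranded 60-mer arrays (ME and HK), each with a constant 25-mer primer and a variable 35-mer region covering all 8-mers. The 8-mer E-score (rank-based, range -0.5 to 0.5, >0.45 = specific binding) is the mean of the two arrays.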

| Sequence | PBM 8-mer E-score |
| --- | --- |
| GCGTCAGA | -0.131 |
| AATTATTG | 0.351 |
| GATACAAA | 0.247 |
| ATATAAAT | 0.45 |
| CTTATAAC | 0.352 |
| AATATCAA | 0.338 |
| GCCTCCCC | -0.263 |
| ACCTATAA | 0.208 |
| AAGCGTCA | -0.00559 |
| CAATCAGC | -0.0173 |
| GTTTAAAC | 0.406 |
| AATTTTAA | 0.321 |
| CGCCTACG | -0.307 |
| AGTTAACA | 0.348 |
| GCTCTTGA | -0.154 |
| TAAAATTA | 0.288 |
| CTCGTAAG | -0.0264 |
| GGTATTTA | 0.27 |
| GAATGGGC | -0.16 |
| ATAAAAAT | 0.293 |
| GAGATTAC | 0.135 |
| TCCTTCAA | -0.14 |

| Sequence | PBM 8-mer E-score |
| --- | --- |
| AATAAAGG | 0.228 |
| CAATAACC | 0.223 |
| CGTCACCA | -0.18 |
| ATAGTATG | 0.21 |
| AAGGCAAC | 0.0918 |
| CTAATGTA | 0.23 |
| ATTTAAAT | 0.474 |
| ATTATTAC | 0.439 |
| ACGAACGA | -0.115 |
| ACTAATTA | 0.45 |
| CTCATAAG | -0.122 |
| ACACAGGC | -0.0277 |
| CTGTATTC | 0.0463 |
| CAATATGG | 0.156 |
| TTGGAAAA | 0.114 |
| AGTCCAAT | 0.0865 |
| AACCGACG | -0.000494 |
| GACATTAA | 0.222 |
| CATTGTTA | 0.157 |
| ACTACGCG | -0.0273 |
| AGTGCCGA | -0.0895 |
| TAGCATCA | 0.0156 |

| Sequence | PBM 8-mer E-score |
| --- | --- |
| ATGTGTTA | 0.258 |
| CCGTGCGA | -0.193 |
| CGCTTAGA | -0.0246 |
| TCCTACGA | -0.0392 |
| AATAATAT | 0.453 |
| CGAACAAC | 0.0607 |
| AGTATACT | 0.422 |
| AGAATTAT | 0.315 |
| TGAATTAA | 0.376 |
| GATATATA | 0.469 |
| ACTAGTTA | 0.345 |
| GCGAGCCA | -0.16 |
| ATAAATCA | 0.295 |
| ATTTATTA | 0.434 |
| ACGCTCTC | -0.273 |
| GCTTAATA | 0.352 |
| CTCTAAAA | 0.0251 |
| ACATAATC | 0.222 |
| AATTGCAA | 0.179 |
| GAAAGTGA | 0.135 |
| GATTTAGC | 0.024 |
| CTCAATTA | 0.234 |

| Sequence | PBM 8-mer E-score |
| --- | --- |
| ACTATATC | 0.268 |
| AAGTTTTA | 0.318 |
| ATAATTTC | 0.386 |
| ATATCGAG | 0.208 |
| ATTATCAA | 0.321 |
| AACATCAT | 0.171 |
| ACAGCATA | 0.147 |
| CATATAGA | 0.187 |
| CTTGTCGC | -0.147 |
| ATTATCTC | 0.157 |
| AGTAGGTG | -0.0642 |
| CAAGAAAA | -0.021 |
| TACCAAGA | -0.0377 |
| CGTAAGAC | -0.107 |
| CTACCTAC | -0.00994 |
| GCCTCGTA | -0.109 |
| TAATATTA | 0.474 |
| GCCCGCGC | -0.262 |
| AACCTACC | -0.156 |
| TCTATACA | 0.136 |
